Records with an inconclusive call do not appear. Calls of active or inactive are those of the source. Unless noted, calls follow the shape of the dose curve; as a rule, active = well fitted curve in the direction sought with a large enough effect; inconclusive = small, poorly fitted or top-dose-only effect, or another doubt; inactive = no such curve, though single readings can be large; an effect the other way counts as inactive or inconclusive.
Experiments:
[1] = molecular target: Estrogen receptor (Homo sapiens) (UniProt P03372); test: qHTS assay for small molecule antagonists of estrogen receptor alpha signaling (AID 588513; active = well fitted curve in the direction sought with a large enough effect in the signal ratio, with a control signal flat, not every such curve was filed as active; the % refers to the signal ratio; also: % is scaled to controls: 0 for no effect and ±100 for the full control effect)
Estrogen receptor (Homo sapiens), sequence (P03372 whole entry, looked up): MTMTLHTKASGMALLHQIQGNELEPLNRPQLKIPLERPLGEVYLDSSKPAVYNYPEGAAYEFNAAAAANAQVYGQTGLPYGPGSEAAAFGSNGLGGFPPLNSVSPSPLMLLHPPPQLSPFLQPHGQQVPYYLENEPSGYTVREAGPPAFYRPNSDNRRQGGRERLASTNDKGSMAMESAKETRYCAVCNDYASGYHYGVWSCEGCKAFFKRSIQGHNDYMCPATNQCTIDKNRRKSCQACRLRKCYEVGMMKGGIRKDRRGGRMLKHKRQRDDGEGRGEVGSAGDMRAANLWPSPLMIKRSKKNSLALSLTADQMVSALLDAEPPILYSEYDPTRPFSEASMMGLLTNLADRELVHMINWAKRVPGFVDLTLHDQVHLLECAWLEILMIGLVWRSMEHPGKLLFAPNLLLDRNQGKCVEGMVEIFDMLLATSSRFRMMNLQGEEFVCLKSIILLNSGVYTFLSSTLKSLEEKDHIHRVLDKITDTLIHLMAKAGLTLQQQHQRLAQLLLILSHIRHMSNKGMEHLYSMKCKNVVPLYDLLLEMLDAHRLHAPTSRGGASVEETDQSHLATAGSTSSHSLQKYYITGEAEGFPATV
How it was run: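 Antagonist mode: inhibition of 0.5 nM 17-beta-estradiol-driven beta-lactamase reporter in HEK 293 ER-alpha-UAS-bla cells, 18 h at 37C, CCF4 readout after 2 h at RT. Normalised to estradiol and DMSO; titration fitted to Hill.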

[2] = molecular target: Peroxisome proliferator-activated receptor gamma (Homo sapiens) (UniProt P37231); test: qHTS assay for small molecule agonists of peroxisome proliferator-activated receptor gamma signaling (AID 588536; active = well fitted curve in the direction sought with a large enough effect in the signal ratio, with a control signal flat, not every such curve was filed as active; the % refers to the signal ratio;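 also: 0% = DMSO basal wells and 100% = rosiglitazone at 2 µM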)
Peroxisome proliferator-activated receptor gamma (Homo sapiens), sequence (P37231 whole entry, looked up): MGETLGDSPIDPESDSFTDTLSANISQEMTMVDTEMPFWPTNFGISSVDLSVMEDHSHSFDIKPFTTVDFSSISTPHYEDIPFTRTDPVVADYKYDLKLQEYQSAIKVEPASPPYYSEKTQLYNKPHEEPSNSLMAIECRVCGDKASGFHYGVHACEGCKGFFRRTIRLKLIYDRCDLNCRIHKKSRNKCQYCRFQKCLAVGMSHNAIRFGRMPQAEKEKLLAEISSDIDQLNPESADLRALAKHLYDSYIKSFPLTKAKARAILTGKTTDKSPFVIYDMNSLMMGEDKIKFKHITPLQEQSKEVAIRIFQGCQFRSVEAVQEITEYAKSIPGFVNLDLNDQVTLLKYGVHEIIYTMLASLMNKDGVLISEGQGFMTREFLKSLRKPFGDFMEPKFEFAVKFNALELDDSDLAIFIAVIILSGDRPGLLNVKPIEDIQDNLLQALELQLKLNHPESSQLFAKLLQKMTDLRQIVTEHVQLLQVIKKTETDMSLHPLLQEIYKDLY
How it was run: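 Beta-lactamase reporter read-out: CCF4 fluorescence (ex 405, em 460/530 nm) after 2 h at RT. HEK293 GeneBLAzer cells were treated for 16 h at 37 C. Hill fits gave EC50 and efficacy versus 2 uM rosiglitazone (100%) and DMSO (0%).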

[3] = molecular target: Vitamin D3 receptor (Homo sapiens) (UniProt P11473); test: qHTS assay for small molecule agonists of vitamin D receptor signaling (AID 588543; calls by dose curve;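 also: 0% = DMSO basal and 100% = reference agonist control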)
Vitamin D3 receptor (Homo sapiens), sequence (P11473 whole entry, looked up): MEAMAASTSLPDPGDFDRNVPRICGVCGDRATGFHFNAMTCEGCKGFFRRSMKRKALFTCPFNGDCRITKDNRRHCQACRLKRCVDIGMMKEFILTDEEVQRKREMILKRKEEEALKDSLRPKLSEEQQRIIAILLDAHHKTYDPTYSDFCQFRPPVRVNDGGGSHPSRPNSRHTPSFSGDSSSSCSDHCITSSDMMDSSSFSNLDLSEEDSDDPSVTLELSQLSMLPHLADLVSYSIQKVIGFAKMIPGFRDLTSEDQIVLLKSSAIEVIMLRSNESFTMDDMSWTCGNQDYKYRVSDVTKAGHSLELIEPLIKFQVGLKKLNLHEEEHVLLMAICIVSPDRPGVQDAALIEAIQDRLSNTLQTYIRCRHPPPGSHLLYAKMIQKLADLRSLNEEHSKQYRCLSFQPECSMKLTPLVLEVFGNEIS
How it was run: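 Agonist-mode beta-lactamase reporter: HEK293T VDR-UAS-bla cells in charcoal-stripped 2% FBS, compound series 16 h 37 C, CCF4 2 h RT. EC50 from Hill fit, scaled against DMSO and 50 nM calcitriol control.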

[4] = qHTS assay for small molecule agonists of retinoid X receptor alpha signaling (AID 588544; calls by dose curve;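 as to activation: 0% = DMSO basal wells and 100% = reference agonist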); details: HEK293T RXRa-UAS-bla, beta-lactamase reporter, 18 h; 530 nm emission
[5] = molecular target: Retinoic acid receptor RXR-alpha (Homo sapiens) (UniProt P19793); test: as above
Retinoic acid receptor RXR-alpha (Homo sapiens), sequence (P19793 whole entry, looked up): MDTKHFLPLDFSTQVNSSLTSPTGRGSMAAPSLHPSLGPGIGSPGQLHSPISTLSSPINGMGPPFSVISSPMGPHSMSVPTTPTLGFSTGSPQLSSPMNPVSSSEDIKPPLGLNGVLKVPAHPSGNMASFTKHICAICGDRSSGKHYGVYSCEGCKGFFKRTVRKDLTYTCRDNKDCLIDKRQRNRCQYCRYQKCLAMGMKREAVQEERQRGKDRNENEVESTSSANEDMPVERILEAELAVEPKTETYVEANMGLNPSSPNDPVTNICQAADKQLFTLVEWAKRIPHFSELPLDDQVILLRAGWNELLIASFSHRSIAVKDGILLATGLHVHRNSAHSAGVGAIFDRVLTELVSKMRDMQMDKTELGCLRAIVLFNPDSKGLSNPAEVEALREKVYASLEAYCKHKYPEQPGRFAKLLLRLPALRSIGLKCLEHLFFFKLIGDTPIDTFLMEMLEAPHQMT

[6] = molecular target: Thyroid hormone receptor beta (Homo sapiens) (UniProt P10828); test: qHTS assay for small molecule agonists of thyroid hormone receptor beta signaling (AID 588545; calls by dose curve)
Thyroid hormone receptor beta (Homo sapiens), sequence (P10828 whole entry, looked up): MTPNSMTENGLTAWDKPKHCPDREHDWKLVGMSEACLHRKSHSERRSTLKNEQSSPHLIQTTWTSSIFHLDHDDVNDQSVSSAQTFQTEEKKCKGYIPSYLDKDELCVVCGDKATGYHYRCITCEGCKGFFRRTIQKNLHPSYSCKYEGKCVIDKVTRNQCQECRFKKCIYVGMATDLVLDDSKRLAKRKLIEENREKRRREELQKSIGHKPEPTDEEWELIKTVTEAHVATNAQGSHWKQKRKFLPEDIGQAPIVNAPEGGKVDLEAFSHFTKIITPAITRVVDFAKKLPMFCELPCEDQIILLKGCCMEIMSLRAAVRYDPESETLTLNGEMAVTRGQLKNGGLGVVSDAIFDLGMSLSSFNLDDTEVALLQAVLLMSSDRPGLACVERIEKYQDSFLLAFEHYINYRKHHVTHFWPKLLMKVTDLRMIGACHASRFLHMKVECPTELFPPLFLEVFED
How it was run: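 Agonist-mode beta-lactamase reporter assay, HEK 293 cells, 2% charcoal/dextran FBS; cells plated 4 hrs, compound 18 hrs at 37 C, CCF4 2 hrs RT. Normalized to 10 nM T3 (100%) and DMSO (0%); Hill fit gives EC50, efficacy.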

[7] = molecular target: Thyroid hormone receptor beta (Homo sapiens) (UniProt P10828); test: qHTS assay for small molecule antagonists of thyroid hormone receptor beta signaling (AID 588547; active = well fitted inhibition curve with a large enough effect in the signal ratio, with a control signal flat, not every such curve was filed as active; the % refers to the signal ratio;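 also: cells stimulated with 0.4 nM T3 agonist during compound exposure; series mostly up to about 77 µM; % is scaled to controls: 0 for no effect and ±100 for the full control effect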); details: TR-UAS-bla HEK293, beta-lactamase ratio, antagonist mode, 18 h
How it was run: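 TR-UAS-bla GripTite HEK293 cells in 2% charcoal/dextran FBS medium were preincubated 4 h at 37 C, given compound (0.59 nM to 92 uM) plus 0.4 nM T3 (final) for 18 h, then CCF4 for 2 h at RT; Hill fit gave IC50.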

[8] = qHTS assay for small molecule activators of the p53 signaling pathway (AID 651743; active = well fitted activation curve with a large enough effect in the signal ratio, not every such curve was filed as active; the % refers to the signal ratio; also: series mostly up to about 92 µM; % of control where 0% means no effect); details: HCT-116 p53RE-bla, beta-lactamase FRET ratio, 16 h; activation: stronger effect = higher value
How it was run: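 Here HCT-116 cells with an integrated p53-responsive beta-lactamase gene were incubated with compounds (16 hours, 37 C) after a 5-hour plating period; beta-lactamase activity was detected as fluorescence intensity via B/G FRET substrate.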

[9] = qHTS assay for small molecule activators of the nuclear factor-kappa B (NF-kB) signaling pathway (AID 651749; active = well fitted activation curve with a large enough effect in the signal ratio; the % refers to the signal ratio; also: series mostly up to about 77 µM; % of control where 0% means no effect); details: NF-kB-bla ME-180 cells, beta-lactamase FRET ratio, 16 h; activation: stronger effect = higher value
How it was run: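 Beta-lactamase reporter expression, controlled by NF-kB response elements in ME-180 cells, was quantified fluorometrically via FRET disruption; cells at 2,000/well had been incubated with 23 nL test compound for 16 hr.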

[10] = qHTS assay for environmental chemicals that activate the Aryl hydrocarbon Receptor (AhR) signaling pathway (AID 651777); details: 1A2-DRE human hepatoma cells, luciferase, 24 h; activation: stronger effect = higher value; also: % of control where 0% means no effect; nearly all actives have a fitted effect of over 15% in size
How it was run: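 Induction of CYP1A2 transcription through AhR is detected by luciferase in 1A2-DRE hepatoma cells. Compounds or DMSO act for 24 hr at 37 C before a 30 min One-Glo step at room temperature.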

[11] = molecular target: Peroxisome proliferator-activated receptor alpha (Homo sapiens) (UniProt Q07869); test: qHTS assay for small molecule agonists of the peroxisome proliferator-activated receptor alpha (PPARalpha) signaling pathway (AID 651778); details: PathHunter PPARalpha complementation, chemiluminescence, 6 h; max response: stronger effect = higher value; also: % of control where 0% means no effect
Peroxisome proliferator-activated receptor alpha (Homo sapiens), sequence (Q07869 whole entry, looked up): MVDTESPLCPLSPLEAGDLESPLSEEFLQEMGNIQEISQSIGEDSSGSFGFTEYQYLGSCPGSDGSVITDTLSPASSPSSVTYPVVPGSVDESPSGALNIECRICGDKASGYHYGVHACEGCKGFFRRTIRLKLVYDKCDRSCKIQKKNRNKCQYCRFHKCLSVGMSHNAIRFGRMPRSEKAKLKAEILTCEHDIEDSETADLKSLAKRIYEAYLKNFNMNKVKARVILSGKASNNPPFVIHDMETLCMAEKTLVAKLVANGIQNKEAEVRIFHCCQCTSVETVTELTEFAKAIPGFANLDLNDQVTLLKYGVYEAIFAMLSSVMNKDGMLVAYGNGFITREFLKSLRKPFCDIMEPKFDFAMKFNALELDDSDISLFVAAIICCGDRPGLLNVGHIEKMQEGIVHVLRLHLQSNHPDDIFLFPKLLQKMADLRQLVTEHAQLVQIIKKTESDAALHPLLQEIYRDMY
How it was run: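 Cells plated at 2,000/well and held overnight at 37 C, 5% CO2, then compound added by pin tool for 6 hr; after PathHunter detection reagent and 60 min at room temperature, chemiluminescence from enzyme complementation was read.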

[12] = qHTS assay for small molecule agonists of the antioxidant response element (ARE) signaling pathway measured by Nrf2-dependant transcriptional activity (AID 720636; active = well fitted curve in the direction sought with a large enough effect in the repeat runs; an effect the other way counts as inactive or inconclusive; also: potency is read from the fitted curve at half-maximal effect;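 as to activation: HepG2 cells with an ARE-driven luciferase reporter; % of control where 0% means no effect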)
How it was run: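 We exposed ARE-luc HepG2 cells, seeded in assay medium with 1% dialyzed FBS and allowed 6 hr to adhere, to test compounds overnight (16 hr, 37 C) before measuring luciferase with ONE-Glo.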

[13] = qHTS assay for small molecule agonists of the antioxidant response element (ARE) signaling pathway measured by Nrf2-dependant transcriptional activity - cell viability counter screen (AID 720653; active = well fitted curve in the direction sought with a large enough effect in the repeat runs; an effect the other way counts as inactive or inconclusive; also: % is scaled to controls: 0 for no effect and ±100 for the full control effect); details: ARE-bla HepG2 viability, CellTiter-Glo ATP luminescence, 16 h; max response: stronger effect = lower value
How it was run: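 ARE-bla HepG2 cells (2,000/well) rested 5 hrs at 37C/5% CO2, then exposed to compounds in DMSO for 16 hrs. Viability was read in the same wells as intracellular ATP by luminescence, 30 min at room temperature after reagent addition.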

[14] = qHTS assay for cell viability of HEK293 cells (AID 743288); details: ATP luminescence (CellTiter-Glo), 18 h; max response: stronger effect = lower value; also: % is scaled to controls: 0 for no effect and ±100 for the full control effect; nearly all actives have a fitted effect of over 50% in size
How it was run: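 Readout is luciferase-coupled ATP content (CellTiter-Glo luminescence, 30 min room temperature) as a measure of metabolically competent cells. Parental HEK293 cells were plated 5 h or more before compound addition, then treated 18 h at 37 C.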

[15] = qHTS assay for cell viability of the p53RE-bla HCT-116 cell line (AID 743292); also: % is scaled to controls: 0 for no effect and ±100 for the full control effect; nearly all actives have a fitted effect of over 55% in size
How it was run: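 In this qHTS counter-screen, metabolically competent p53RE-bla HCT-116 cells were counted via their ATP content. Compounds were applied for 16 h at 37 C and luciferase-coupled luminescence was measured.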

[16] = molecular target: Nuclear receptor subfamily 1 group I member 2 (Rattus norvegicus) (UniProt Q9R1A7); test: qHTS assay for small molecule activators of the rat pregnane X receptor (rPXR) signaling pathway (AID 651751; call rule not given here; also: 0% is about no effect); details: rPXR reporter cells, luciferase (One-Glo), 24 h
Nuclear receptor subfamily 1 group I member 2 (Rattus norvegicus), sequence (Q9R1A7 whole entry, looked up): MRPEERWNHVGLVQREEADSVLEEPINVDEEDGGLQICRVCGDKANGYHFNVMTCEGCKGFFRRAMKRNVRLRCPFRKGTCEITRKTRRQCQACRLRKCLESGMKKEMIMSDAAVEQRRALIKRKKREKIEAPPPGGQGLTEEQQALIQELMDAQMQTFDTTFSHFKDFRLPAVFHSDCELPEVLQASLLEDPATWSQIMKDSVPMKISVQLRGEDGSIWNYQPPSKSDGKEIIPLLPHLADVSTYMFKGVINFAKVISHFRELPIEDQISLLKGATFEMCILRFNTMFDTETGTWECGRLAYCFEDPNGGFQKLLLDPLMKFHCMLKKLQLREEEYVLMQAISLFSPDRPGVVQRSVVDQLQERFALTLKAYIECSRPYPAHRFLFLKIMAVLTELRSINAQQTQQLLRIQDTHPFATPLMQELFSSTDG

[17] = qHTS assay for small molecule activators of the human pregnane X receptor (PXR) signaling pathway (AID 720659; call rule not given here; also: 0% is about no effect)
[18] = qHTS assay for small molecule antagonists of retinoid X receptor alpha signaling (AID 588546; active = well fitted inhibition curve with a large enough effect in the signal ratio, with a control signal flat, not every such curve was filed as active; the % refers to the signal ratio;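 also: cells stimulated with 9-cis-retinoic acid as agonist; % is scaled to controls: 0 for no effect and ±100 for the full control effect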); details: HEK293T RXRa-UAS-bla, beta-lactamase ratio, antagonist mode; measured here: W530 green channel, cytotoxicity proxy
How it was run: (§1)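 Beta-lactamase reporter inhibition, read as CCF4 fluorescence ratio (ex 405, em 460/530 nm) after 2 h at RT. HEK293T UAS-bla cells, 2500/well, were stimulated with 9-cis-RA at 500 or 100 nM final alongside test compound for 18 h at 37 C.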

[19] = molecular target: Retinoic acid receptor RXR-alpha (Homo sapiens) (UniProt P19793); test: as above; details: HEK293T RXRa-UAS-bla, beta-lactamase ratio, antagonist mode
How it was run: as §1

[20] = molecular target: Peroxisome proliferator-activated receptor gamma (Homo sapiens) (UniProt P37231); test: qHTS assay for small molecule antagonists of peroxisome proliferator-activated receptor gamma signaling (AID 588537; active = well fitted inhibition curve with a large enough effect in the signal ratio, with a control signal flat, not every such curve was filed as active; the % refers to the signal ratio;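 also: reporter cells co-stimulated with 50 nM rosiglitazone agonist during compound treatment; % of control where 0% means no effect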)
How it was run: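 HEK293 cells, PPAR-gamma-UAS-bla, 3000/well. Pre-incubation 6-6.5 h, 37 C. Compound titration with rosiglitazone 50 nM final, 16 h. CCF4 dye, 2 h RT, dual-emission fluorescence.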

| SMILES | Potency [1] | outcome [2] | outcome [3] | max response [4] [%] | Potency [5] | Potency [6] | activity change % (negative = inhibition) [7] | activation [8] | activation [9] | activation [10] | max response [11] | Potency [12] | max response [13] | max response [14] | Potency [15] | max response [16] | outcome [17] | max response [18] [%] | max response [19] | Potency [20] |
| --- | --- | --- | --- | --- | --- | --- | --- | --- | --- | --- | --- | --- | --- | --- | --- | --- | --- | --- | --- | --- |
| CCCCOCCOCCOC(C)=O | inactive | inactive | inactive | -16.2 | inactive | inactive | -10.2% (inactive) | -0.502% (inactive) | -2.2% (inactive) | -2.27% (inactive) | -0.313% (inactive) | inactive | -1.74% (inactive) | 5.77% (inactive) | inactive | -2.22% (inactive) | inactive | – | – | – |
| Oc1ccc2ccccc2c1N=Nc1ccccc1 | inactive | inactive | – | – | – | inactive | – | – | 0.732% (inactive) | – | 0.672% (inactive) | 9.69 µM (active) | -25.3% (inactive) | -20.8% (inactive) | inactive | 5.24% (inactive) | – | -13.8 | -15.2% (inactive) | – |
| CC(=O)OC1CCC(C(C)(C)C)CC1 (centres undefined) | inactive | – | inactive | -2.86 | inactive | inactive | 5.89% (inactive) | -2.06% (inactive) | – | 3.13% (inactive) | -0.283% (inactive) | – | 0.584% (inactive) | -10.3% (inactive) | – | 4.95% (inactive) | inactive | -1.04 | -6.71% (inactive) | – |
| C[Si](C)(C)N[Si](C)(C)C | inactive | inactive | inactive | -0.733 | inactive | inactive | -1.93% (inactive) | 1.4% (inactive) | – | 1.22% (inactive) | -0.0059% (inactive) | inactive | 1.14% (inactive) | -5.89% (inactive) | – | – | – | -10.7 | 1.24% (inactive) | inactive |
| CCCCCCCCCCCCCCCCN(C)C | inactive | – | – | -18.2 | inactive | inactive | – | -1.17% (inactive) | – | 0.752% (inactive) | -0.399% (inactive) | inactive | -13% (inactive) | -6.67% (inactive) | – | 2.85% (inactive) | inactive | -9.65 | -24.8% (inactive) | – |
